Here are results for 116 molecules from PubChem BioAssay AID2253 (Southern Research Specialized Biocontainment Screening …, 2010).

The whole screen tested about 2,200 compounds, of which about 1,300 (59%) were called active. How the calls were made is not given here. So high a share suggests a set chosen from earlier hits. Not all results are given here. Where a call stands in place of a potency, no number is given. Potency and affinity values are given separately.

The nature of the assay: human monocytic cell viability reduction – S. typhimurium screen hits, cytotoxicity control for Salmonella PhoP regulon inhibitors, dose response (AID 2253). As to conditions: THP-1 viability, CellTiter-Glo luminescence, 72 h; series mostly up to 50 µM. On the technique in general: Cellular ATP, detected with luciferase, serves as a proxy for viable cell number.
With `CCN(CC)c1nc2n(c(=O)n1)CCO2`, the result was inactive. Under `COC(=O)Cc1c(O)ccn(Cc2ccc(F)cc2)c1=O` stands “inactive”; under `CC1CCN(C(c2cc3cc4c(cc3[nH]c2=O)OCO4)c2nnnn2CC2CCCO2)CC1` (stereo unspecified), “inactive”. The result for `CCOC(=O)C1CCCN(C(=O)Cc2ccc(Cl)cc2)C1` (stereo unspecified) reads “inactive”. The result for `Cc1ccc(N(CC(=O)N/N=C/c2ccco2)S(=O)(=O)c2ccccc2)cc1` reads “inactive”; that for `COCC(=O)N=Nc1c(O)[nH]c2ccccc12`, “inactive”. On to `C=CCn1c(C)cc(C(=O)CSc2nc(N)cc(N)n2)c1C`, for which the molecule was called inactive. `COc1c(/C=N/Nc2nc(N3CCCCC3)nc(N3CCCCC3)n2)cccc1[N+](=O)[O-]`: the molecule was called inactive.

On to `O=C(O)CC(NC(=S)NCc1ccccc1)C(=O)O` (stereo unspecified), for which the outcome was inactive.

Take `CCCCN(C(=O)NC(=O)Nc1nc2ccc(OC)cc2s1)S(C)(=O)=O`: the molecule was classed as inactive.

In the case of `CCOc1ccc(NC(=O)CCC(=O)n2nc(C)cc2C)cc1`, the outcome was inactive.

As for `CCOc1ccc(Nc2nc(NCCN3CCOCC3)nc(OC)n2)cc1`, the outcome was inactive. In the case of `CNc1nc(Sc2ccccc2)cc(C(F)(F)F)n1`, the molecule was classed as inactive. For `Cc1ccc(/C(O)=C2\C(=O)C(=O)N(CC(C)O)C2c2cccc(F)c2)cc1` (stereo unspecified), the result was inactive. The result for `CCOC(=O)CCCc1c[nH]c2ccccc12` reads “inactive”; that for `NC(=O)CCc1c[nH]c2ccccc12`, “inactive”.

Turning to `CC1COc2c(N3CCN(C)CC3)c(F)cc3c(=O)c(C(=O)O)cn1c23` (stereo unspecified), the outcome was inactive. Under `Cn1ncc(N=Cc2ccccc2O)c1C(=O)Nc1ccccc1` stands “inactive”; under `CCOC(=O)c1c(/N=C/c2ccc(O)cc2O)sc2c1CCC2`, “inactive”; under `CCCc1ccc(C(=O)CCC(=O)O)cc1`, “inactive”. Consider `CCOC(=O)c1ccccc1C(=O)N1CCOCCOCCOCC1`, for which the result was inactive. The result for `COc1ccccc1N1CCN(C(=O)CSc2nc3ccccc3o2)CC1` reads “inactive”; that for `COc1ccc(C2C(C#N)=C(N)OC3=C2C(=O)CCC3)cc1Cn1cc([N+](=O)[O-])cn1` (stereo unspecified), “inactive”. As to `Cc1ccc2nc(SCC(=O)c3c(C)[nH]c4ccccc34)[nH]c2c1`, the molecule was classed as inactive.

For `CCOC(=O)c1[nH]c2ccccc2c1NC(=O)C(C)(C)C`, the result was inactive. As for `CNC(=O)CSc1nnc(-c2cccnc2)n1CCc1ccccc1`, the molecule was called inactive.

With `CCCCC1CCC(C(=O)Nc2ccccc2)CC1` (stereo unspecified), the result was inactive. With `Cc1cccc(NC(=O)c2ccc(Cn3cc(C(F)(F)F)ccc3=O)cc2)c1`, the result was inactive. Under `Cn1cnnc1SCC(=O)Nc1cccc(C(=O)O)c1` stands “inactive”. The result for `S=C(c1ccc2c(c1)OCO2)N1CCCC1` reads “inactive”.

In the case of `c1ccc(-c2ncnc3nc4n(c23)CCC4)cc1`, the result was inactive. Regarding `Cc1c(Cl)cccc1NC(=O)CSc1ncnc2c1cnn2CCc1ccccc1`, the molecule was classed as inactive.

For `COC(=O)C1C(O)C(C)C(O)C(C)(O)/C=C\C=C(/C)C(=O)Nc2c(C)c(OC(C)=O)c3c(c2O)C(=O)C(C)=C2OCOC(=C23)/C(C)=C/C(C)(O)C(O)C(C)C1O` (stereo unspecified), the molecule was classed as inactive. As to `CCSc1nnc(NC(=O)Cc2cccc(OC)c2)s1`, the call was inactive.

Consider `CNc1nnc(-c2cccc(N(C)C)c2)s1`, for which the result was inactive. Under `O=C(COc1ncnc2sccc12)N1CCN(S(=O)(=O)c2ccc(Cl)cc2)CC1` stands “inactive”; under `COc1cccc(OCC(O)CN2CCN(c3ccccn3)CC2)c1` (stereo unspecified), “inactive”. On to `C=CCOc1ccccc1CNCCCN1CCOCC1`, for which the molecule was classed as inactive.

With `COc1ccc(OC)c(NC(=S)NCCCN2CCOCC2)c1`, the result was inactive. Under `Cc1ccc(NC(=S)NCCc2ccccc2)c(C)c1` stands “inactive”. Turning to `c1ccc(Cn2nnc3c(NCc4ccc5c(c4)OCO5)nc(C4CC4)nc32)cc1`, the result was inactive.

For the molecule `O=C(O)c1cc(NCc2ccc3c(c2)OCO3)ccc1N1CCOCC1`, the molecule was called inactive. Under `CCOc1ccc(N/C=C/C(=O)c2ccc(OC)cc2)c([N+](=O)[O-])c1` stands “inactive”; under `COc1ccc(NC(=O)CN2CCCCC2)c([N+](=O)[O-])c1`, “inactive”. Regarding `CCCc1nnc(NC(=O)c2cn(CC)c3cc(N4CCN(C)CC4)c(F)cc3c2=O)s1`, the molecule was called inactive. The result for `Cc1nc(SCC(=O)NC(C)c2ccccc2)c2oc3ccccc3c2n1` (stereo unspecified) reads “inactive”; that for `CCCn1c(SCC(=O)NCCc2ccccc2)nnc1-c1cccnc1`, “inactive”. The result for `Cn1ccnc1C(O)c1ccc(OCc2ccccc2)cc1` (stereo unspecified) reads “inactive”; that for `CCOC(=O)c1c(N)ssc1=S`, “inactive”. On to `O=S1(=O)CC(O)C(Nc2ccccc2Cl)C1` (stereo unspecified), for which the molecule was called inactive.

Turning to `NC(=O)c1c(N)sc2c1CCCCC2`, the call was inactive. The result for `O=C(Nc1cnn(Cc2ccc(F)cc2)c1)c1cnccn1` reads “inactive”; that for `O=C(Nc1cnc2ccccc2c1)N1CCOCC1`, “inactive”; that for `CC(C)(C)n1ncc2c(=O)n(CC(=O)Nc3ccc4c(c3)OCO4)cnc21`, “inactive”. With `CC(C)n1cc(C(=O)N2CCCC(N3CCN(c4ccc(F)cc4)CC3)C2)cn1` (stereo unspecified), the call was inactive. As for `O=[N+]([O-])c1ccc(N2CCN(CCOc3nonc3-c3ccccc3)CC2)c(Cl)c1`, the result was inactive.

Take `Cc1ccc(-n2nnnc2SCC(=O)Nc2ncc(Cc3ccccc3Cl)s2)cc1`: the result was inactive. On to `Cc1ccc(NS(=O)(=O)c2ccc(N3C(=O)CCC3=O)cc2)cc1`, for which the molecule was classed as inactive. Under `CCC(CC)C(=O)N1c2ccc(F)cc2CCC1C` (stereo unspecified) stands “inactive”. With `CCOC(=O)N1CCN(C(=O)c2cn(CC)c3cc(N4CCN(C)CC4)c(F)cc3c2=O)CC1`, the molecule was called inactive. The result for `Nc1[nH]c(=O)ncc1F` reads “inactive”. The result for `O=C(NCCc1cn2ccccc2n1)c1ccccc1F` reads “inactive”.

On to `CC(C)CCn1c(SCC(=O)N2CC(=O)Nc3ccccc32)nc2scc(-c3cccs3)c2c1=O`, for which the molecule was classed as inactive. The result for `Cc1nnc(NC(=O)CSc2ncnc3scc(-c4ccccc4)c23)s1` reads “inactive”. The result for `COC(=O)c1ccc(NC(=S)Nc2ccc3ccccc3c2)cc1` reads “inactive”.

Regarding `COC(=O)c1ccccc1Oc1cnc2ccccc2n1`, the outcome was inactive.

As for `COc1ccc(/C=N/NC(=O)CC(=O)NCc2cccnc2)cc1`, the molecule was called inactive. For the molecule `CC(=O)N1CCN(c2cc3c(cc2F)c(=O)c(C(=O)O)cn3C2CC2)CC1`, the call was inactive. The result for `Cn1c(CO)cnc1SCc1ccc([N+](=O)[O-])cc1` reads “inactive”; that for `CC(=O)c1sc(NC(=O)COc2ccc([N+](=O)[O-])cc2)nc1C`, “inactive”. The result for `CCOC(=O)CC(=O)CSc1nc2c(c(C)c1C#N)CCC2` reads “inactive”; that for `Cc1cc2c(c(=O)n1C)C(Cc1ccccc1)C(C#N)=C(N)O2` (stereo unspecified), “inactive”. The result for `O=C1Nc2ccccc2C(O)(C(=O)N2CCCCC2)N1c1ccccc1` (stereo unspecified) reads “inactive”.

`O=C1CC(c2ccccc2)n2ncnc2N1` (stereo unspecified): the molecule was called inactive. As to `NC1CCN(c2c(F)cc3c(=O)c(C(=O)O)cn(C4CC4)c3c2Cl)C1` (stereo unspecified), the molecule was called inactive. Consider `Cc1ccc(CCNC(=O)C2CCN(S(=O)(=O)N3CCCC3)CC2)cc1`, for which the result was inactive. Under `Cc1ccc(CCNC(=O)C2CCCN(S(=O)(=O)c3c(C)noc3C)C2)cc1` (stereo unspecified) stands “inactive”; under `O=C(CSc1nccc(=O)[nH]1)N1c2ccccc2CCc2ccccc21`, “inactive”. As to `CCN(CCO)Cc1csc2ccccc12`, the result was inactive. The result for `Cc1nc2ccccn2c1C(=O)N/N=C/c1ccccc1[N+](=O)[O-]` reads “inactive”; that for `O=C(N/N=C/c1cccn1-c1ccc([N+](=O)[O-])cc1)C(O)c1ccccc1` (stereo unspecified), “inactive”. Under `Cc1cc(C(=O)N/N=C/C=C/c2ccc3c(c2)OCO3)n[nH]1` stands “inactive”. Under `Cc1cc(C(=O)N/N=C/c2cccc([N+](=O)[O-])c2O)n[nH]1` stands “inactive”; under `CC1(C)CC2CC(C)(CN2C(=O)COC(=O)c2n[nH]c(=O)c3ccccc23)C1` (stereo unspecified), “inactive”. For the molecule `CCOC(=O)c1sc2nccc(N(C)C)c2c1N=CNOCc1c(F)cccc1Cl`, the call was inactive.

Turning to `O=C(CCCNS(=O)(=O)c1ccccc1)NCc1ccco1`, the call was inactive. Under `O=C(Cn1cnc2ccccc2c1=O)NCc1ccco1` stands “inactive”; under `O=C1CSC(=S)N1c1ccc(F)cc1`, “inactive”. As to `COc1ccc(OC)c(C(=O)C2COC(=O)C2)c1` (stereo unspecified), the call was inactive. The result for `Cc1cc2ncn(CC(O)COc3cccc(C(=O)O)c3)c2cc1C` (stereo unspecified) reads “inactive”. For `COc1ccc(C2C(C(=O)c3cccs3)=C(O)C(=O)N2c2nnc(C)s2)cc1OC` (stereo unspecified), the call was inactive. Take `Brc1ccc(OCCn2ccnc2)cc1`: the call was inactive. `Clc1ccccc1OCCn1ccnc1`: the molecule was called inactive. Under `COc1ccc2c(c1)cc1n2CCN2CCCN=C12` stands “inactive”. The result for `CCn1cc(C(=O)NCc2ccncc2)c(=O)c2cc(F)c(N3CCN(C(=O)c4ccco4)CC3)cc21` reads “inactive”. The result for `O=C(CCCOc1ccccc1)N1CCCc2ccccc21` reads “inactive”; that for `C(=N\N1CCN(Cc2ccccc2)CC1)/c1cccnc1`, “inactive”; that for `O=C1CC(N2CCN(Cc3ccccc3)CC2)C(=O)N1c1ccccc1` (stereo unspecified), “inactive”. With `CC(C)(C)c1ccc(-c2n[nH]c(=S)n2/N=C/c2ccncc2)cc1`, the molecule was called inactive.

Regarding `O=C(CCN1CCc2ccccc2C1)Nc1ccccc1F`, the molecule was classed as inactive.

Regarding `CCn1nnc(-c2ccccc2NC(=O)c2ccc(-n3cnnn3)cc2)n1`, the molecule was classed as inactive. The result for `N#Cc1nc(-c2cccs2)oc1NCCCN1CCOCC1` reads “inactive”. Under `CCOc1ccc(/C(O)=C2\C(=O)C(=O)N(CCN(C)C)C2c2cccc(OC)c2OC)cc1Cl` (stereo unspecified) stands “inactive”. Under `O=C(CCn1nnc(-c2cccs2)n1)NCc1ccccc1Cl` stands “inactive”; under `COc1ccc(C(=O)COc2nc(C)cc(C)c2C#N)cc1`, “inactive”; under `CCc1nc2cc(Cl)c(Cl)cc2[nH]1`, “inactive”.

Consider `CC(=O)Nc1c(O)nc(SCC(=O)N2CCN(c3ccc(F)cc3)CC2)[nH]c1=O`, for which the molecule was called inactive. The result for `O=C(NCCCN1CCCC1=O)c1ccc(Cl)c(NS(=O)(=O)c2ccc(F)cc2)c1` reads “inactive”; that for `CC(C)(C)NC(=O)CSc1nnc(-c2ccncc2)o1`, “inactive”. `CC(=O)NCCOc1c(C)cc(S(N)(=O)=O)cc1C`: the molecule was classed as inactive. Under `Cn1cccc1CC(=O)N/N=C/C(Cl)=C/c1ccccc1` stands “inactive”.

Consider `CC1(C)CC(=O)c2c(nc3ccccc3c2N)C1`, for which the result was inactive. `Cc1cc(C(=O)N2CCN(C/C=C/c3ccccc3)CC2)no1`: the result was inactive. Under `CC(CCc1ccccc1)NC(=O)c1ccccc1` (stereo unspecified) stands “inactive”. `COCc1cc(C)nc(N2CCc3ccccc32)c1C#N`: the call was inactive.

Turning to `COc1ccc(-c2cnn3c(N)c(S(=O)(=O)C(C)(C)C)cnc23)cc1`, the call was inactive.
